Only some compounds are listed: those with a hit (about 3.2% of all), similar ones and a draw of the others.
p53null 39C kill – qHTS Screen for Compounds that Selectively Target Cancer Cells with p53 Mutations: Cytotoxicity of p53 Null Cells at the Nonpermissive Temperature; Potency, µM (highest dose often 46.1 µM), most hits filed as cytotoxic; H1299 p53-null (neo) cells, 39C, ATPlite viability, 24 h; hit rate 0.97% among 55,000; AID 904, 2007; also: nearly all actives have a fitted effect of over 50% in size
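Luminescent ATP signal reported cell survival after H1299 lines (neo, p53 null; or p53 A138V) received up to 46 uM compound and 24 hr incubation at 39C.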
p53null 32C kill – qHTS Screen for Compounds that Selectively Target Cancer Cells with p53 Mutations: Cytotoxicity of p53 Null Cells at the Permissive Temperature; H1299-neo p53 null cells, ATP luminescence, 24 h, 32C; Potency, µM (series often up to 46.1 µM), hits mostly cytotoxic; hit rate 0.62% among 55,000; also: nearly all actives have a fitted effect of over 55% in size
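AC50 values derive from Hill modelling of qHTS concentration-response data (up to 46 uM) in H1299-neo cells. Cells were treated 24 h at 32C following overnight attachment at 37C; viability was read as cellular ATP.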
PMP22 txn – Cell-based coincidence reporter assay to measure PMP22 gene transcription in S16 Pmp22-F2sN cells - Primary screen | hit rate 2% among 43,000 | S16 Pmp22-F2sN Schwann cells, FLuc/NLuc coincidence luminescence, 24 h | Potency, µM (titrated, usually from 57.5 µM), most hits filed as inhibitors; active = clear falling dose curves in both reporters; inconclusive = both reporters move, but less clearly or upward; inactive = either reporter flat; the % is the NLuc reporter signal
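Schwann cells carrying the coincidence reporter were exposed to library compounds for 24 h at 37C, then lysed and read for FLuc and, after quenching, NLuc luminescence on a CCD imager.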
S16 viability – Cell viability qHTS assay in S16 Pmp22-F2sN cells | Potency, µM (highest dose often 57.5 µM), usual class: cytotoxic | hit rate 0.48% among 43,000 | S16 Pmp22-F2sN Schwann cells viability, CellTiter-Glo, 24 h | AID 1508642, 2021; also: nearly all actives have a fitted effect of over 65% in size
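Used to flag compounds lowering reporter output through toxicity, this quantitative HTS measures ATP-based CellTiter-Glo luminescence in S16 Pmp22-F2sN Schwann cells after 24 h compound exposure at 37C.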
mTORC1 inh – Acumen qHTS Assay for Inhibitors of the mTORC1 Signaling Pathway in MEF (Tsc2-/-, p53-/-) Cells: Sytravon; Tsc2-/- p53-/- MEF, phospho-rpS6 immunofluorescence/PI, 24 h; Potency, µM (titrated, usually from 38.3 µM), most hits filed as inhibitors; hit rate 0.78% among 44,000; also: nearly all actives have a fitted effect of over 50% in size
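Immunofluorescence of rpS6 phosphorylation in Tsc2-/-, p53-/- MEFs after 24 h compound exposure, normalized to propidium iodide signal. Activity is expressed as % positive cells, thresholded with 7.5 nM rapamycin.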
Of the large screens only hits and unclear results are named; the others gave an inactive call. Unless noted, calls follow the shape of the dose curve; as a rule, active = well fitted curve in the direction sought with a large enough effect; inconclusive = small, poorly fitted or top-dose-only effect, or another doubt; inactive = no such curve, though single readings can be large; an effect the other way counts as inactive or inconclusive.

Cc1ccc(-c2nc3ccccc3[nH]2)cc1NC(=O)COc1ccccc1[N+](=O)[O-]	p53null 39C kill inconclusive, p53null 32C kill inconclusive, PMP22 txn inconclusive, mTORC1 inh 2.3µM
Cc1ccc2nc(-c3ccncc3)c(Nc3ccc(C(C)C)cc3)n2c1	p53null 39C kill inconclusive, PMP22 txn inconclusive
Cc1cc(C)c2oc(-c3cccc(NC(=O)COc4ccc([N+](=O)[O-])cc4)c3)nc2c1	PMP22 txn inconclusive, mTORC1 inh 21µM
COc1ccccc1Nc1c2c(nc3ccc(NC(=O)c4ccc(N(C)C)cc4)cc13)CCCC2	PMP22 txn inconclusive, S16 viability inconclusive, mTORC1 inh 5.2µM
CCN1CCC(N(Cc2ccc(F)cc2)C(=O)Nc2ccc(C)c(F)c2)CC1	p53null 39C kill inconclusive, mTORC1 inh 16µM
COc1cccc(CNC(=O)C2CCN(c3nc4ccc(Cl)cc4[nH]3)CC2)c1	none
CC1=C(c2ccc(C)c(C)c2)S(=O)(=O)N=C1N1CCC(C(=O)NC(C)Cc2ccco2)CC1 (stereo not given)	S16 viability inconclusive
O=C(Nc1ccc(Cl)cc1)c1cc2c(Cl)nc3ccccc3c2s1	none
COc1ccc(N2CCN(C(=O)c3cccc(-n4c(C)nc5cccnc54)c3)CC2)cc1	PMP22 txn inconclusive
Cc1ccsc1CN(Cc1ccco1)c1cnc(S(C)(=O)=O)nc1C(=O)Nc1ccc(Cl)cc1	none
COc1cc(NS(=O)(=O)c2ccc(-c3cc(C)no3)cc2)cc(OC)c1	PMP22 txn 3.4µM, S16 viability inconclusive, mTORC1 inh inconclusive
CC(=O)Nc1cccc(-c2csc(Nc3ccc(C)cn3)n2)c1	p53null 32C kill 11µM (no result: p53null 39C kill, PMP22 txn, S16 viability, mTORC1 inh)
COc1ccccc1NC(=O)CSc1nnc(NC(=O)NC2CCCCC2)s1	p53null 39C kill inconclusive, p53null 32C kill inconclusive, PMP22 txn inconclusive
O=C(Cn1c(=O)n(-c2cccc(Cl)c2)c(=O)c2sc3ccccc3c21)N1CCCC1	none
CCc1c(C)sc2c1CCN(Cc1ccccc1)C2c1ccccc1 (stereo not given)	PMP22 txn 5.75µM, S16 viability inconclusive
Cc1ccc(CN2CCSc3ccc(C(=O)N4CCN(c5ccccc5)CC4)cc32)cc1	p53null 32C kill inconclusive, PMP22 txn inconclusive
Cc1cccn2c(=O)cc(COc3cccc(NC(=O)c4ccccc4F)c3)nc12	p53null 39C kill 7.9µM, PMP22 txn inconclusive, mTORC1 inh inconclusive
O=C1c2ccccc2C(=O)C1c1ccnc2ccccc12	p53null 39C kill 16µM, p53null 32C kill inconclusive (no result: PMP22 txn, S16 viability, mTORC1 inh)
CCOC(=O)N1CCc2c(sc(NCc3cc(OC)c(OC)cc3OC)c2C(=O)Nc2ccc(OCC)cc2)C1	none
CCOc1ccc(Nc2nc(-c3cccc(Cl)c3)c3c(n2)-c2ccccc2OC3)cc1	p53null 39C kill inconclusive, p53null 32C kill inconclusive, mTORC1 inh 2.3µM
CN(c1ccc(Cl)cc1)S(=O)(=O)c1nnc(NC(=O)c2ccco2)s1	none
Cc1ccc(NC(=O)Cn2cc3c(n2)CCCC3)c(C)c1	none
Cc1cc(Nc2cccc(Cl)c2)nc2ccc(NC(=O)c3cccc(N(C)C)c3)cc12	none
Cc1ccc(OC(=O)c2cc(-c3ccc(Cl)cc3)on2)c(C)c1	none
CC1CCCN(C(=O)c2cc3c(Cl)nc4ccccc4c3s2)C1 (stereo not given)	none
CCOc1ccc(C(=O)Nc2ccc3c(c2)OCCO3)cc1Br	p53null 39C kill 13µM, p53null 32C kill inconclusive
CCc1c(C)sc2c1CCN(Cc1ccc(F)cc1)C2c1ccccc1 (stereo not given)	p53null 39C kill inconclusive, PMP22 txn inconclusive, S16 viability 8.9µM
Nc1nnnn1/N=C/c1cccc(OCc2ccccc2Cl)c1	none (no result: PMP22 txn, S16 viability, mTORC1 inh)
Cc1ccc(NC(=O)c2c(C)oc3ccc(O)c(CN(C)Cc4ccccc4)c23)c(C)c1	PMP22 txn inconclusive, mTORC1 inh 14.7µM
Cc1cccc(-n2nnnc2S(C)(=O)=O)c1	p53null 32C kill 14µM, PMP22 txn 6.7µM, S16 viability 5µM, mTORC1 inh 0.41µM
Cc1ccc(NC(=O)c2c(NC(=O)C(F)(F)F)sc3c2CCCCC3)cc1	p53null 39C kill inconclusive, p53null 32C kill inconclusive, PMP22 txn 10µM, S16 viability inconclusive
CCOc1ccccc1NC(=O)c1cc2ccc3cccnc3c2[nH]1	p53null 39C kill inconclusive
CC(=O)Nc1ccc(NC(=O)CCc2c(C)nc3c(c(C)nn3-c3ccc(C)cc3)c2C)cc1	p53null 39C kill 6.3µM, PMP22 txn inconclusive
Cc1c(Cl)cccc1NC(=O)Cn1cnc2nc3c(cc2c1=O)CCCC3	PMP22 txn inconclusive
Cc1ccc(OC(=O)c2cc(-c3ccc4c(c3)OCCO4)on2)c(C)c1	p53null 39C kill 32µM, p53null 32C kill 20µM
CC(NC(=O)c1c2c(nc3ccccc13)C(=O)N(C1CCCCC1)C2)c1ccccc1 (stereo not given)	mTORC1 inh inconclusive
COc1ccc(NC(=O)CCS(=O)(=O)c2ccc3nc(C)sc3c2)cc1Cl	none
CN(C)c1ccc(CNC(=O)CN2C(=O)c3cccnc3Oc3ccc(Cl)cc32)cc1	none
Cc1cccc(NC(=O)c2cc(-c3ccc4c(c3)OCCO4)on2)c1	p53null 39C kill 1.26µM, p53null 32C kill 1.26µM
CC(C)(C)C(=O)NCC12C=CC(O1)C1C(=O)N(c3ccccc3)C(=O)C12 (stereo not given)	none (no result: PMP22 txn, S16 viability, mTORC1 inh)
Cc1cc(C)cc(OCCSc2nc3ccc(NC(=O)c4ccc5c(c4)OCO5)cc3s2)c1	none
CN(CCCNC(=O)c1cc2c(Cl)nc3ccccc3c2s1)Cc1ccccc1	p53null 39C kill 25.1µM, p53null 32C kill inconclusive, PMP22 txn inconclusive, S16 viability inconclusive, mTORC1 inh 13.1µM
Cc1oc2ccc(O)c(CN(C)Cc3ccccc3)c2c1C(=O)Nc1cccc(C(F)(F)F)c1	p53null 39C kill 22.4µM, PMP22 txn inconclusive, S16 viability inconclusive, mTORC1 inh inconclusive
Cc1ccc2c(c1)C(=O)C(=O)N2Cc1ccc(OC(C)C)cc1	PMP22 txn 2.3µM, S16 viability inconclusive, mTORC1 inh inconclusive
CCOc1ccc(-c2cn3c(n2)sc2cc(C(=O)NCCCN4CCCCC4)ccc23)cc1	PMP22 txn 14.2µM, S16 viability 7.08µM
COc1ccc(NC(=O)CSc2nc3ccccc3nc2N2CCOCC2)c(OC)c1	p53null 39C kill inconclusive
COc1ccc(NC(=O)Cn2nnc(C(=O)NCc3cccs3)c2N)cc1	none
COc1cc(Cl)c(C)cc1NC(=O)c1cc2ccc3cccnc3c2[nH]1	p53null 32C kill 20µM, PMP22 txn inconclusive
COc1ccc(NC(=O)CSc2nnc(NC(=O)NC3CCCCC3)s2)cc1OC	p53null 39C kill 11µM, p53null 32C kill 13µM
Cc1cc(OCC(=O)Nc2cc(-c3nc4ccccc4[nH]3)ccc2C)ccc1Cl	p53null 39C kill inconclusive, p53null 32C kill inconclusive, mTORC1 inh 15µM
